Measured values reported in PubChem BioAssay (NCI).
The panel holds about 83,000 compounds, 20% with a hit somewhere; the sample as a whole holds those more often.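 Treatment: one concentration, 48 hours, 96-well format. Scoring: percent growth, with anything below 10 considered active.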 Unmarked numbers belong to inactive results. Activity calls are given as the source filed them.

Tests used:
Test in all cases: NCI-60 one-dose screen, 48 h (100 = growth as untreated, 0 = no growth, -100 = all killed)
Conditions in all cases: 10 µM unless noted
SK-MEL-2 melanoma = tested on: SK-MEL-2 melanoma
EKVX NSCLC = tested on: EKVX NSCLC
SN12C renal = tested on: SN12C renal
UO-31 renal = tested on: UO-31 renal
TK-10 renal = tested on: TK-10 renal
ACHN renal = tested on: ACHN renal
CAKI-1 renal = tested on: CAKI-1 renal
A498 renal = tested on: A498 renal
CCRF-CEM leukemia = tested on: CCRF-CEM leukemia
MOLT-4 leukemia = tested on: MOLT-4 leukemia

SMILES	growth (SK-MEL-2 melanoma)	growth (EKVX NSCLC)	growth (SN12C renal)	growth (UO-31 renal)	growth (TK-10 renal)	growth (ACHN renal)	growth (CAKI-1 renal)	growth (A498 renal)	growth (CCRF-CEM leukemia)	growth (MOLT-4 leukemia)
O=C(c1ccc(-c2nc(CSc3nc4ccccc4s3)no2)cc1)N1CCSCC1	45.7%	47.1%	82.3%	55.6%	55.1%	60.4%	63.5%	82.1%	71.2%	-1.49% (active)
CCCCCCCCn1ccc2cc(NC(=O)Cn3cc(CN4CCCCC4)nn3)ccc21	35.6%	85%	34.5%	-96.6% (active)	75.7%	57.5%	-45% (active)	97%	15.7%	8.5% (active)
COc1ccc2cc(-c3ccc(NC(C)=O)c(=O)o3)ccc2c1	98.6%	106%	102%	77.6%	97.4%	98.7%	89.7%	85%	93.1%	90.9%
O=C(Nc1nc2ccc(F)cc2s1)c1cccnc1Nc1ccc(Cl)cc1	54.4%	9.81% (active)	17.9%	56.2%	27.4%	38.8%	20.2%	17.9%	5.11% (active)	16.6%
CCCC(=O)NC(c1ccc2c(c1)OCO2)c1ccc2cccnc2c1O (stereo not given)	46%	19.1%	23.9%	-23.2% (active)	25.8%	5.12% (active)	6.21% (active)	12.9%	4.72% (active)	2.22% (active)
O=C1Nc2ccc(I)cc2C1=O	85.4%	102%	98%	77.9%	140%	103%	64.5%	122%	119%	102%
CCCCN[C@H]1CC[C@@]2(C)[C@@H](CC[C@@]3(C)[C@H]2[C@H](O)C[C@H]2/C(=C(\CCC=C(C)C)C(=O)OC)[C@@H](OC(C)=O)C[C@@]23C)[C@@H]1C	106%	96.9%	94.6%	81.5%	97.4%	91.7%	90.6%	97.7%	41.3%	10.6%
C=C(C)[C@@H]1CC[C@]2(C(=O)O)CC[C@]3(C)[C@H](CC[C@@H]4[C@@]5(C)C[C@@H](Cc6cn(CCO[C@@H]7O[C@H](COC(C)=O)[C@H](OC(C)=O)[C@H](OC(C)=O)[C@H]7OC(C)=O)nn6)[C@H](O)C(C)(C)[C@@H]5CC[C@]43C)[C@@H]12	67.2%	72%	70.3%	81.6%	79.3%	86%	73.2%	70.3%	69.2%	50.6%
C#CCOc1cccc(Nc2ncnc3c(NC(=O)C=C)cccc23)c1	8.09% (active)	55.7%	0.801% (active)	25.8%	-6.1% (active)	23.8%	25.7%	32%	2.68% (active)	4.11% (active)
CN1C(=O)N(C)C2Nn3c(s/c(=C\c4ccc(C(F)(F)F)cc4)c3=O)=NC21 (stereo not given)	115%	100%	100%	82.3%	106%	105%	82.7%	109%	101%	106%
O=C1N[C@@H]2NC(=[N+]3CCOCC3)N[C@@H]2N1	118%	102%	97.8%	87.3%	103%	104%	91.5%	98.3%	108%	103%
COc1ccc(C(=O)Nc2ncc(Cc3cccc(Cl)c3)s2)cc1OC	8.92% (active)	34.1%	39.9%	31.2%	38.5%	16.8%	12.8%	0.53% (active)	17.3%	29.2%
CCCCC(=O)c1ccco1	98.6%	98.7%	87.9%	79.1%	96%	96.7%	90.2%	74.6%	92.3%	102%
O=C(c1ccccc1)C1C(=O)N2C(=S)N(c3ccccc3)C(=O)C2C1c1ccc(Cl)cc1 (stereo not given)	99.5%	100%	91.7%	66.8%	126%	91.8%	82.9%	81.9%	98%	102%
c1ccc(CNc2c3ccccc3nc3ccccc23)cc1	60.8%	48.1%	37.5%	23.8%	48.7%	18.1%	33.1%	16.6%	39%	15.5%
CCOC(=O)c1ccc2[nH]c(O)c(C(=Nc3ccc(N(C)C(=O)CN4CCN(C)CC4)cc3)c3ccccc3)c2c1	-59.2% (active)	-3.53% (active)	11.4%	-41.6% (active)	-70% (active)	2.92% (active)	-0.635% (active)	-59.9% (active)	4.58% (active)	-14% (active)
CCN(c1ccc(Cl)cc1)c1nc(-c2ccc([N+](=O)[O-])cc2)cs1	101%	79.5%	98.5%	71.9%	115%	95.9%	79.6%	63.8%	101%	96.9%
Cc1ccc(-n2c(=S)[nH]c3sc4c(c3c2=O)CCC(=O)C4)cc1	39.6%	93.7%	40.3%	43.8%	83.5%	39.4%	28.6%	109%	20.8%	48.9%
c1cnc2[nH]cc(-c3csc(-c4cn(CCCN5CCOCC5)c5ccccc45)n3)c2c1	82.6%	47.9%	64.5%	23%	69.6%	32.8%	47.5%	53.9%	17.4%	16.6%
COc1cc(-c2nc3cc(Cl)c(Cl)cc3[nH]2)ccc1OCC(=O)N=Nc1c(O)[nH]c2ccc([N+](=O)[O-])cc12	102%	96.2%	81.2%	91.1%	124%	104%	97.2%	109%	21.6%	74.2%
O=[N+]([O-])c1ccc(-c2nc(N3CCOCC3)c3c4c(sc3n2)CCCC4)cc1	95.6%	93.8%	106%	67.2%	105%	96.2%	76.5%	109%	101%	86.4%
CCOC(=O)Cn1c(O)c(N=Nc2ccc(S(N)(=O)=O)cc2)c2cc(Br)ccc21	88.8%	83.3%	88.2%	87.5%	86.4%	84.8%	86.4%	91.4%	53.4%	77%
CC1=Nc2cnc(Nc3ccc(OCCN4CCCC4)cc3)nc2Nc2ccccc21	55.9%	75.1%	61.1%	17.3%	63.6%	28.7%	20.9%	-7.76% (active)	86.3%	34.5%
CN(C)Cc1ccc(NC(=O)c2cncc(C#Cc3cnc(N)c4ncccc34)c2)cc1F	88.6%	93.4%	86.4%	108%	141%	61.1%	87.7%	73.9%	4.73% (active)	76.3%
CCOC(=O)c1[nH]c(=O)c2c(C)nc(-c3ccccc3)cc2c1O	84.8%	98.8%	88.8%	90%	178%	110%	109%	72.6%	91.8%	98.1%
NC(=O)CCC(C(=O)O)N1C(=O)c2ccc(O)cc2C1=O (stereo not given)	97%	101%	108%	93.1%	114%	93.1%	80%	115%	91.1%	59.1%
